High-throughput results deposited in PubChem BioAssay by National Center for Advancing Translational Sciences (NCATS).
Hits are enriched below; roughly 7.2% of the tested compounds scored in any of these assays.
HCV inhibitor = inhibitors of hepatitis C virus infection; Huh7.5.1 HCVcc-Cre infection, luciferase reporter, 44 h; Potency, µM (series often up to 41.8 µM), without a hit: at the top dose activity change, negative = inhibition, hits mostly inhibitors; 340,000 compounds, 3.4% hits; AID 651820
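Compounds are dispensed onto cells plated 4 h earlier at 1,000 per well, with HCVcc-Cre virus (about 0.5 moi) added next. Following 44 h of culture, luminescent signal is measured for 15 sec after 15 min with substrate at room temperature.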
LASV entry inh = inhibitors of Lassa virus binding or cell entry | 300,000 compounds, 1.2% hits | Potency, µM (doses to about 37.9 µM), without a hit: top-dose activity change, negative = inhibition, hits mostly inhibitors | Lassa virus pseudotype entry inhibition, cell reporter; calls by dose curve; tested in HEK293 cells; further: nearly all actives have a fitted effect of over 50% in size
Sm TGR inh = blocks Schistosoma mansoni thioredoxin glutathione reductase; Q962Y6; purified TGR, DTNB reduction, TNB absorbance 405 nm; Potency, µM (top dose mostly 114 µM), inactives show at the highest dose activity change, negative = inhibition, hits mostly inhibitors; 360,000 compounds, 3% hits; further: nearly all actives have a fitted effect of over 60% in size
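TGR 20 nM + NADPH 100 uM (dispensed conc.), cpd preinc 15 min RT; start with NADPH (500 uM addition) then DTNB (15 mM addition). Kinetic TNB absorbance, 405 nm filter. Four-parameter Hill fit across titration.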
FMDV antiviral = blocks foot and mouth disease virus; FMDV antiviral cell-based qHTS; Potency, µM (titrated, usually from 57.9 µM), for the others: at the highest dose activity change, negative = inhibition, usual class: inhibitors; 410,000 compounds, 1.2% hits; AID 1159524; calls by dose curve; tested in HEK293T cells; further: read-out not given here; nearly all actives have a fitted effect of over 45% in size
MARV entry inh = Marburg virus entry inhibition; Potency, µM (series often up to 37.8 µM), without a hit: top-dose activity change, negative = inhibition, most hits filed as inhibitors; 300,000 compounds, 1.8% hits; Marburg virus pseudotyped entry inhibition, cell reporter; calls by dose curve; tested in HEK293 cells
RE007 growth inh = less growth of the S. pombe RE007 Vpr strain. S. pombe RE007 Vpr strain, BacTiter-Glo ATP luminescence, 24 h. AID 651644. Potency, µM (titrated, usually from 92.2 µM), for inactives: top-dose activity change, negative = less growth, actives largely listed as inhibitors. 360,000 compounds, 0.21% hits; active means well fitted falling curve with a large enough effect; inconclusive means small, poorly fitted or top-dose-only effect; inactive means no such curve, though single readings can be large or run the other way; further: nearly all actives have a fitted effect of over 50% in size
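Fission yeast strain RE007, carrying one chromosomally integrated HIV-1 vpr copy, was seeded at OD 0.01 in PMG+AL medium with 23 nL pinned compound. After 24 h at 30 °C and 99% humidity, viability was read by BacTiter-Glo luminescence.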
Starred values were filed as active, the others as inactive; ? = inconclusive; . = no result given; [ ] = remark or other dose. Unless noted, the call rests on the fitted dose curve; in most records, active means well fitted curve in the direction sought with a large enough effect; inconclusive means small, poorly fitted or top-dose-only effect, or another doubt; inactive means no such curve, though single readings can be large; an effect the other way counts as inactive or inconclusive. On the % scale 0 is the no-effect control and ±100 the full control effect; potency means the concentration at half of the fitted maximal effect.

SMILES	HCV inhibitor	LASV entry inh	Sm TGR inh	FMDV antiviral	MARV entry inh	RE007 growth inh
CC(=O)Nc1cc(C(=O)NCc2ccc(C)cc2)ccc1S(=O)(=O)c1ccc(Cl)cc1	.	-24.1%[46.1 µM]	4.3%	-10.6%	.	.
Cn1c(NCC(O)c2ccccc2)nc2c1c(=O)n(Cc1ccc(Cl)c(Cl)c1)c(=O)n2C (stereo unspecified)	?	?	.	14.1µM*	?	21.4%
O=C(Nc1ccc(Cl)c(Cl)c1)Nc1ccc(N2CCCC2)c(S(=O)(=O)Nc2ccccc2Cl)c1	?	8.91µM*	-0.8%	-2.9%	?	-3.6%
O=C1N=C(N2CCN(c3ccccc3)CC2)S/C1=C\c1ccco1	-13.6%	.	22.4µM*	0.5%	.	8.3%
CCCCCCn1cc(CN2CC(N3CCN(CCN(C)C)CC3)CS2(=O)=O)nn1 (stereo unspecified)	.	.	.	-13.9%	.	-8.4%
Cc1ccc(CC(=O)Nc2ccc(Cl)cn2)cc1	-9.6%	.	-12.9%	50.1%	.	-17.7%
CC(=O)Nc1cc2c(cc1NC(=O)Cn1nc(-c3ccccc3F)ccc1=O)OCCO2	-7.2%	6.1%	44.7µM*	-23.2%	-20.6%	-1.5%
CCC1Oc2ccc(C)cc2N(CC(=O)N(Cc2ccc(C)o2)C2CCCC2)C1=O (stereo unspecified)	?	?	0.0%	22.4µM*	?	-5.7%
CCc1ccc(C2c3[nH]c4ccccc4c3CCN2C(=O)c2ccc(=O)n(C)n2)cc1 (stereo unspecified)	-0.5%	?	-0.4%	-18.1%	11.2µM*	7.1%
O=C(Cc1csc(Nc2nc(=S)[nH]c3ccccc23)n1)NCc1ccccc1Cl	11.2µM*	?	-5.4%	0.0%	?	10.4%
CCOC(=O)N1CCN(S(=O)(=O)c2ccc(C(=O)NNc3nc4cc(C)cc(C)c4s3)cc2)CC1	3.55µM*	?	-2.4%	?	20.6µM*	0.7%
COc1ccc2c(C)nc(Nc3nc(-c4ccccc4)cc(=O)[nH]3)nc2c1	5.62µM*	4.61µM*	3.3%	-7.9%	?	13.1%
Cc1ccc(NC(=O)c2c(NC(=O)c3ccc(F)cc3)sc3c2CCCC3)cc1C	.	-3.6%[46.1 µM]	3.2%	45.2%	.	.
Cc1ccccc1-c1nc(CN2CCC(C(=O)NCCCN3CCCC(C)C3)CC2)c(C)o1 (stereo unspecified)	5.01µM*	?	-12.1%	-12.8%	?	-11.4%
Cc1ccc2oc(C(=O)Nc3sc4c(c3C(=O)NCc3ccccc3)CCCC4)cc(=O)c2c1	.	19.1%[46.1 µM]	0.6%	6.8%	10.0%[46.1 µM]	.
CNC(=O)CSc1ncnc2c1cnn2-c1ccccc1	1.2%	-11.4%	15.5%	17.7%	3.8%[46.1 µM]	21.1%
COc1ccc(C)cc1NC(=O)c1nn(-c2ccccc2)cc1OC	7.08µM*	?	-5.4%	?	?	7.6%
CCOC(=O)C1=C(C)NC2=C(C(=O)CC(c3ccc(OC)c(OC)c3)C2)C1c1ccc(C)o1 (stereo unspecified)	12.6µM*	-10.0%	-27.8%	?	?	-6.1%
CNC(=O)[C@H]1O[C@@H](n2cnc3c(NCc4cccc(I)c4)nc(Cl)nc32)[C@H](O)[C@@H]1O	-14.8%	.	3.1%	-20.1%	.	11.6%[18.4 µM]
C/C(=N\Nc1nc(C)cc(-c2ccccc2)n1)c1cccc(N)c1	6.31µM*	.	-1.0%	-4.9%	.	-4.1%
CC1=C(C(=O)Nc2cccc(C(F)(F)F)c2)C(c2ccccn2)n2ncnc2N1 (stereo unspecified)	.	11.3%[46.1 µM]	3.2%	-16.3%	.	.
O=C(Cn1nc(Cl)nc1Cl)c1ccccc1	6.5%	1.7%[46.1 µM]	1.1%	-8.3%	22.0%[46.1 µM]	-17.1%
O=C(NC1CCCCC1)C(c1ccncc1)N(Cc1ccc2c(c1)OCO2)C(=O)C(F)(F)F (stereo unspecified)	-11.8%	?	44.7µM*	13.7%	?	16.4%
CCOc1cc(-c2ccc(OC(=O)c3ccc(OC)cc3)c(OC)c2)cc(=O)c2c(C)oc(C)c12	.	-28.9%[46.1 µM]	?	-19.0%	-16.6%[46.1 µM]	.
CCCCNC(=O)CN1C(=O)c2cccnc2Sc2ccccc21	.	2.5%[46.1 µM]	-1.1%	6.7%	.	.
SMILES	HCV inhibitor	LASV entry inh	Sm TGR inh	FMDV antiviral	MARV entry inh	RE007 growth inh
COc1ccccc1NC(=O)COc1ccc(-c2nn(C)c(=O)c3ccccc23)cc1	?	-6.5%[46.1 µM]	?	17.8µM*	-2.9%[46.1 µM]	34.3%
COc1cc(O)oc1C=Nc1ccc(Cl)cc1Cl	-5.9%	-1.6%	79.4µM*	15.1%	17.7%	1.7%
Cc1ccc(CN2CCSc3ccc(C(=O)NC4CCN(Cc5ccccc5)CC4)cc32)cc1	8.91µM*	?	4.7%	-26.6%	?	5.7%
O=C(CCS(=O)(=O)c1ccc(Br)s1)Nc1cc(C(F)(F)F)cc(C(F)(F)F)c1	.	-1.0%[46.1 µM]	-9.8%	?	?	.
COc1ccc(-c2nnc(SCc3cc(=O)c4cc(C)cc(C)c4[nH]3)n2C)cc1	.	-22.7%[46.1 µM]	1.4%	15.8µM*	.	.
CCOC(=O)c1c(CSc2ccc(CC)cc2)oc2ccc(O)c(CN(C)C)c12	3.98µM*	?	9.3%	?	4.47µM*	29.4%
CC(=O)N[C@@H](C)C(=O)NCC1Cc2cc(C)cc(-c3cnccn3)c2O1 (stereo partly specified)	.	.	.	-10.1%	.	.
COc1ccc(Nc2nc(-c3c(C)nc4ncccn34)cs2)cc1	11.2µM*	.	-13.0%[57.1 µM]	?	.	-15.9%
CCS(=O)(=O)N1CCc2cc(C(=O)NCc3ccc(Cl)cc3)ccc21	.	-2.8%[46.1 µM]	-4.1%	-25.3%	0.0%[46.1 µM]	.
COC(=O)[C@]12CCCCC=C1N(CCc1ccc(OC)c(OC)c1)C(=O)[C@H](CC(=O)NCc1cccc3ccccc13)C2	.	.	.	-22.7%	.	-21.6%
COc1nc2ccccc2cc1-c1noc(-c2cccnc2)n1	.	.	0.0%	.	.	.
CCOC(=O)CSc1nnnn1-c1cc(OC)c(Cl)cc1OC	?	2.3%	-2.2%	11.1%	4.8%[46.1 µM]	17.7%
CC1=C(C(=O)OCc2ccccc2)C(c2ccc(Br)cc2)NC(=O)N1CCCCCC(=O)O (stereo unspecified)	15.3%	.	.	-22.6%	.	-6.2%
CCn1c(=O)c2sccc2n2c(CCC(=O)NCc3ccc(Cl)cc3)nnc12	.	9.9%[46.1 µM]	21.9%	?	12.7%[46.1 µM]	.
CCOc1ccccc1NC(=O)C(C)Sc1nc2c(c(=O)[nH]1)CCCC2 (stereo unspecified)	.	11.6%[46.1 µM]	-0.4%	7.5%	8.2%[46.1 µM]	.
C#CCN1C=CC(=O)[C@@H](O)[C@H]1c1ccccc1Br	5.62µM*	.	.	-11.2%	.	7.8%
CCCCn1c(CCl)nc2cc(S(=O)(=O)N3CCOCC3)ccc21	?	0.5%	.	31.6µM*	-21.7%	22.0%
Cc1ccc2c(c1)C1CN(C)CCC1N2Sc1ccccc1[N+](=O)[O-] (stereo unspecified)	-11.2%	7.08µM*	19.4%	?	?	4.2%
O=C(c1ccc2c(c1)CCN2S(=O)(=O)c1ccc(Cl)cc1)N1CCN(c2ccccc2F)CC1	.	-15.7%[46.1 µM]	1.3%	-28.1%	0.7%[46.1 µM]	.
C/C=C\C=C/C(=O)Nc1cccc(C2=NOC3(C2)C[C@H](C(N)=O)N(C(=O)Cc2ccc([N+](=O)[O-])cc2)C3)c1 (stereo partly specified)	-4.7%	.	1.12µM*	-4.2%	.	-6.2%
